# Measurements from PubChem BioAssay AID1053117 (Broad Institute, 2014).
# Measured potencies and affinities stand elsewhere. Values without a mark were called inactive.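 How the source made its calls: active means compounds lowering cell ATP signal with a fitted half-effect dose at most twice the top valid dose; inconclusive means flat curve with 30 to 70% signal loss, or bad fit; inactive means wrong direction, flat within 30%, or weaker than limit.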
# Experiment: viability loss in HEK293 kidney cells – cell-based, cherry-picks, set 5, cytotoxicity control, dose response (AID 1053117);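 further: more negative means greater loss of ATP signal and more cytotoxicity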
# Settings: HEK293T viability, CellTiter-Glo ATP luminescence, 72 h; series mostly up to 26 µM; activity change, negative = cytotoxicity: at the top concentration
row,Compound,"activity change, negative = cytotoxicity"
1,Cc1cccc(N2CCN(S(=O)(=O)c3cn(C)cn3)CC2)c1C,0.767%
2,COC(=O)C[C@@H]1CC[C@@H]2[C@@H](COc3ccc(NC(=O)Cc4cccs4)cc3C(=O)N2C)O1,7.75%
3,C[C@@H]1CN([C@@H](C)CO)C(=O)c2cc(NC(=O)CCCN(C)C)ccc2O[C@@H]1CN(C)Cc1ccc(-c2ccccc2)cc1,-15.1% [at 23.5 µM]
4,COc1ccc([N+](=O)[O-])cc1NS(=O)(=O)c1ccc(C(=O)N2CCCC2)cc1,-10.2%
5,Cc1ccc(S(=O)(=O)N2CC[C@@H]3[C@@H](CO)Nc4ccc(-c5cccc(C(=O)N(C)C)c5)cc4[C@@H]32)cc1,-5.67%
6,CCOC(=O)c1nnn(-c2ccc(OC)cc2)c1N,-7.76%
7,Cc1ccc(Nc2nnc(SCc3ccccc3)s2)cc1,-6.05%
8,O=C(Nc1ccccc1F)N1C[C@@H]2[C@H](c3ccccc31)[C@@H](CO)N2C(=O)C1CC1,-6.87%
9,O=C(CSc1nc2ncc(Cl)cc2[nH]1)c1c[nH]c2ccccc12,1.16%
10,O=C(c1cccnc1)N1C[C@@H]2[C@H](c3ccccc31)[C@@H](CO)N2CC1CCCC1,-1.24%
11,COCC(=O)Nc1ccc2c(c1)C(=O)N(C)[C@@H]1CC[C@H](CC(=O)NCc3ccccc3Cl)O[C@H]1CO2,-9.44%
12,Nc1c(C(=O)NCc2ccco2)nnn1Cc1ccccc1,-12.2%
13,CC(C)Cc1nnc(NC(=O)CSc2nc(N)cc(=O)[nH]2)s1,-11.3%
14,C[C@@H]1CN([C@@H](C)CO)C(=O)c2cc(-c3ccncc3)cnc2O[C@@H]1CN(C)C(=O)Cc1cccnc1,4.14%
15,O=C(NCc1ccccc1)c1ccc(-c2cn[nH]c2)c2ccoc12,0.101%
16,COC(=O)C[C@H]1CC[C@@H]2[C@@H](COc3ccc(NC(=O)Cc4cccs4)cc3C(=O)N2C)O1,-12.4%
17,COc1ccccc1CC(=O)OC(C)C(=O)Nc1ccc(S(=O)(=O)N2CCCCC2)cc1 (stereo not drawn),1.81%

row,Compound,"activity change, negative = cytotoxicity"
1,O=C(c1cccnc1)N1C[C@H]2[C@@H](c3ccccc31)[C@H](CO)N2CC1CCCC1,-3.68% [at 23.5 µM]
2,C[C@@H]1CN([C@H](C)CO)C(=O)c2cc(NC(=O)CCCN(C)C)ccc2O[C@@H]1CN(C)Cc1ccc(-c2ccccc2)cc1,-8.69%
3,COc1ccc(Cl)cc1NC(=O)CSc1nc(Nc2ccccc2)nc(N2CCOCC2)n1,-15.5%
4,C[C@@H]1CN([C@@H](C)CO)C(=O)c2cc(-c3ccccc3)cnc2O[C@@H]1CN(C)Cc1ccccc1,-16.4%
5,C[C@H](O)C#Cc1ccc2c(c1)O[C@H](CN(C)C)[C@@H](C)CN([C@@H](C)CO)S2(=O)=O,-12.8%
6,C[C@@H]1CN([C@H](C)CO)C(=O)c2cccc(NC(=O)Nc3ccc(C(F)(F)F)cc3)c2O[C@H]1CN(C)C(=O)Nc1cccc2ccccc12,-15%
7,COC(=O)C[C@H]1CC[C@H]2[C@@H](COc3ccc(NC(=O)Cc4cccs4)cc3C(=O)N2C)O1,-4.36%
8,COc1ccc(-c2csc(CCn3nc(C)cc3C)n2)cc1OC,-15.6%
9,N#Cc1ccc(-c2ccc3c(c2)[C@@H]2[C@@H](CCN2S(=O)(=O)c2cccc(F)c2)[C@@H](CO)N3)cc1,-14.5% [at 23.5 µM]
10,COc1cccc(-c2ccc3c(c2)[C@@H]2[C@@H](CCN2S(=O)(=O)c2cccc(OC)c2)[C@@H](CO)N3)c1,-15.6%
11,CSc1ccccc1C(=O)C1CCCN(C(=O)CCc2cccnc2)C1 (stereo not drawn),-14.4%
12,C[C@H]1CN([C@@H](C)CO)C(=O)c2cc(NC(=O)C3CCCCC3)ccc2O[C@H]1CN(C)Cc1ccc(-c2ccccc2)cc1,-8.49%
13,C[C@@H]1CN([C@H](C)CO)C(=O)c2cc(-c3ccccc3)cnc2O[C@H]1CN(C)C(=O)c1cccc(F)c1,-9.1%
14,COc1ccc(CN(C2CCCC2)S(=O)(=O)c2ccc(-n3cnnn3)cc2)cc1OC,-7.47%
15,Cc1ccc(N(CC(=O)NCc2ccco2)S(=O)(=O)c2ccccc2)cc1,-15.5%
16,CCC(C)(C)NC(=O)C(OC(=O)c1ccco1)c1ccccc1OC (stereo not drawn),-3.73%
